Results as given in PubChem BioAssay AID1839 (Johns Hopkins Ion Channel Center, 2009).
Hit rate of the full screen: of about 2,400 compounds, about 220 (9.2%) were called active. The sample as a whole holds a higher share of actives than the screen did. A number with no mark means an inactive call.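 The calls were made as follows: active = signal change above the mean of dofetilide-free buffer controls plus 3 SD, so a positive margin; inactive = the rest.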

Experiment: thallium signal changes without hERG – cell-based, CHO-K1 parental line, FluxOR thallium flux, counter-screen for hERG block protection project, confirmation (AID 1839);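 also: compounds applied alone with no dofetilide to cells lacking hERG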
Settings: CHO-K1 parental cells, FluxOR thallium flux fluorescence; at 10 µM
`C/C(Cl)=C\Cn1c(O)c(N=NC(N)=S)c2cc(Br)ccc21` gave a signal change vs control minus 3*SD hit threshold (margin above threshold, higher = more increase) of -15.7%. For `CSC(=S)N/N=C/c1ccccc1`, the signal change vs control minus 3*SD hit threshold (margin above threshold, higher = more increase) was 18.1% (active). With `CCOC(=O)N/N=C\c1ccc(-c2cc(Cl)ccc2Cl)o1` the signal change vs control minus 3*SD hit threshold (margin above threshold, higher = more increase) was -32%. With `Cc1ccc2nc(NC(=S)NC(=O)c3ccco3)sc2c1` the signal change vs control minus 3*SD hit threshold (margin above threshold, higher = more increase) was 13.7% (active). `CNc1nc(N)nc(OC(C(F)(F)F)C(F)(F)F)n1` showed a signal change vs control minus 3*SD hit threshold (margin above threshold, higher = more increase) of -25.1%. `Cc1cc(C(=O)NNC2CC(=O)N(c3ccc4ccccc4c3)C2=O)c(C)o1` (stereo not given) gave a signal change vs control minus 3*SD hit threshold (margin above threshold, higher = more increase) of -24.7%. Molecule `Cc1cccc(/N=C/c2sc3ccccc3c2O)n1` has a signal change vs control minus 3*SD hit threshold (margin above threshold, higher = more increase) of -19.2%. `O=C(NC(=S)Nc1cc(C(F)(F)F)ccc1Cl)c1ccccc1` gave a signal change vs control minus 3*SD hit threshold (margin above threshold, higher = more increase) of -22.9%. With `CCSc1nc(=S)cc(C)[nH]1` the signal change vs control minus 3*SD hit threshold (margin above threshold, higher = more increase) was 26.3% (active). In the case of `CC(NC(=O)c1ccc(F)cc1)c1ccc2c(c1)CCCC2` (stereo not given), the signal change vs control minus 3*SD hit threshold (margin above threshold, higher = more increase) is reported as -12.8%. In the case of `CCCCCC/C(C)=C1/SC(=S)NC1=O`, the signal change vs control minus 3*SD hit threshold (margin above threshold, higher = more increase) is reported as 39.1% (active). Work on `CCOC(=O)/C(C)=N/NC(=O)c1cccc([N+](=O)[O-])c1` yielded a signal change vs control minus 3*SD hit threshold (margin above threshold, higher = more increase) of -14.2%. In the case of `O=C(NC(=S)Nc1nc(-c2ccccc2)cs1)c1cncc(Br)c1`, the signal change vs control minus 3*SD hit threshold (margin above threshold, higher = more increase) is reported as -17.9%. In the case of `COC(=O)n1c(=S)oc2cc(Cl)ccc21`, the signal change vs control minus 3*SD hit threshold (margin above threshold, higher = more increase) is reported as -22.1%. `COc1ccc(C(=O)CC(=O)C(=O)Nc2ccc(C)c(C)c2)cc1` gave a signal change vs control minus 3*SD hit threshold (margin above threshold, higher = more increase) of -27.5%. In the case of `Cc1ccccc1NP(=O)(c1ccccc1)c1nc2ccccc2s1` (stereo not given), the signal change vs control minus 3*SD hit threshold (margin above threshold, higher = more increase) is reported as -31.9%. `Cc1cc(C)n(-c2nc3sc4c(c3c(=O)[nH]2)CCCC4)n1` gave a signal change vs control minus 3*SD hit threshold (margin above threshold, higher = more increase) of -29.7%. For `N=C1C(=O)OCC1c1cc(Cl)ccc1NC(=O)Nc1ccccc1` (stereo not given), the signal change vs control minus 3*SD hit threshold (margin above threshold, higher = more increase) was -31.4%. In the case of `O=C(NC(=S)N1CCc2ccccc21)c1ccccc1Br`, the signal change vs control minus 3*SD hit threshold (margin above threshold, higher = more increase) is reported as 48.4% (active). For `CCOC(=O)/C(C)=N/NC(=O)c1ccc([N+](=O)[O-])cc1`, the signal change vs control minus 3*SD hit threshold (margin above threshold, higher = more increase) was -4.1%. For `Cc1ccc(C(=O)N2CCN(c3ccccc3)CC2)cc1S(=O)(=O)N1CCCC1`, the signal change vs control minus 3*SD hit threshold (margin above threshold, higher = more increase) was -7.2%. In the case of `NC(=O)Cn1c2[n+](c3ccccc31)CC(O)CS2` (stereo not given), the signal change vs control minus 3*SD hit threshold (margin above threshold, higher = more increase) is reported as -25.7%. In the case of `Cc1ccc(N=Cc2cc(Br)cc(Cl)c2O)cc1`, the signal change vs control minus 3*SD hit threshold (margin above threshold, higher = more increase) is reported as -4.8%. Molecule `CSc1cccc(NC(=O)CN2C(=O)c3ccccc3S2(=O)=O)c1` has a signal change vs control minus 3*SD hit threshold (margin above threshold, higher = more increase) of -50.6%. `Nc1ccc2c(c1)C(=O)C(=O)c1ccccc1-2` showed a signal change vs control minus 3*SD hit threshold (margin above threshold, higher = more increase) of -22.4%. For `O=C(NC(=S)N1CCN(c2ccc(Cl)cc2[N+](=O)[O-])CC1)c1cccs1`, the signal change vs control minus 3*SD hit threshold (margin above threshold, higher = more increase) was -23.6%. Molecule `CC(C)Oc1c(Cl)cc(CNC(C)(C)CO)cc1Cl` has a signal change vs control minus 3*SD hit threshold (margin above threshold, higher = more increase) of -26.9%. For `CC(NC(=O)CCNC(=O)c1ccco1)c1ccc(F)cc1` (stereo not given), the signal change vs control minus 3*SD hit threshold (margin above threshold, higher = more increase) was -35.2%. `CCOc1cc(N2CCOCC2)c(OCC)cc1NC(=O)Cn1nc(C)c([N+](=O)[O-])c1C` gave a signal change vs control minus 3*SD hit threshold (margin above threshold, higher = more increase) of -22.7%. For `CC(C)Sc1nc2ccccc2n2cnnc12`, the signal change vs control minus 3*SD hit threshold (margin above threshold, higher = more increase) was -29.7%. With `Cc1csc2ncc(C(=O)N3c4ccccc4CC3C)c(=O)n12` (stereo not given) the signal change vs control minus 3*SD hit threshold (margin above threshold, higher = more increase) was -16.4%. In the case of `Cc1ccc(N2CCN(C(=O)N3CCCC3)CC2)cc1C`, the signal change vs control minus 3*SD hit threshold (margin above threshold, higher = more increase) is reported as -15.1%. For `C/C(=N\NC(=O)c1cc2ccccc2cc1O)c1ccc(C)o1`, the signal change vs control minus 3*SD hit threshold (margin above threshold, higher = more increase) was 3.3% (active). Molecule `CCCn1c(SCN2C(=O)c3ccccc3C2=O)nc2cc(Cl)ccc2c1=O` has a signal change vs control minus 3*SD hit threshold (margin above threshold, higher = more increase) of -10.9%. `CN(NC1OC(=O)c2ccccc21)c1ccccc1[N+](=O)[O-]` (stereo not given) showed a signal change vs control minus 3*SD hit threshold (margin above threshold, higher = more increase) of -30.9%. With `CCOc1ccccc1NC(=S)NC(=O)c1ccco1` the signal change vs control minus 3*SD hit threshold (margin above threshold, higher = more increase) was -16.7%. Molecule `CCOC(=O)c1sc(NC(=S)NC(=O)c2ccco2)nc1C` has a signal change vs control minus 3*SD hit threshold (margin above threshold, higher = more increase) of -14.4%. For `S=c1[nH]c2cc(-c3ccccc3)ccc2o1`, the signal change vs control minus 3*SD hit threshold (margin above threshold, higher = more increase) was 38.6% (active). With `N#Cc1cccc(N=c2ssnc2Cl)c1` the signal change vs control minus 3*SD hit threshold (margin above threshold, higher = more increase) was -30.2%. With `CC(NC(=S)NC1CCCCC1)c1ccccc1` (stereo not given) the signal change vs control minus 3*SD hit threshold (margin above threshold, higher = more increase) was -19.6%. With `O=c1cc(-c2ccccc2)nc2c(-c3ccccc3)c(C(F)(F)F)[nH]n12` the signal change vs control minus 3*SD hit threshold (margin above threshold, higher = more increase) was 8.1% (active). Molecule `Cc1nnc(C)n1/N=C/c1cc(Br)cc(Br)c1O` has a signal change vs control minus 3*SD hit threshold (margin above threshold, higher = more increase) of -18.1%. With `c1ccc(-c2n[nH]c(-c3ccccn3)n2)cc1` the signal change vs control minus 3*SD hit threshold (margin above threshold, higher = more increase) was -23.5%. For `CCCn1nnnc1SCC(=O)Nc1nnc(CC)s1`, the signal change vs control minus 3*SD hit threshold (margin above threshold, higher = more increase) was -22.9%. For `O=C(NC(=S)N(Cc1ccccc1)Cc1ccccc1)c1ccccc1F`, the signal change vs control minus 3*SD hit threshold (margin above threshold, higher = more increase) was -6.4%. For `CCOc1ccc2nc(/N=C/c3c(C)[nH]n(-c4ccc(C)cc4)c3=O)sc2c1`, the signal change vs control minus 3*SD hit threshold (margin above threshold, higher = more increase) was 33.5% (active). Work on `O=C1OCCC1Sc1nc2ccccc2c(=O)n1Cc1ccc(F)cc1` (stereo not given) yielded a signal change vs control minus 3*SD hit threshold (margin above threshold, higher = more increase) of -13.7%. In the case of `Cc1ccc(Nc2nc(C)cs2)cc1`, the signal change vs control minus 3*SD hit threshold (margin above threshold, higher = more increase) is reported as -10.7%. Molecule `Cn1cc(/C=C2\SC(=O)NC2=S)c2ccccc21` has a signal change vs control minus 3*SD hit threshold (margin above threshold, higher = more increase) of -27.6%. In the case of `O=c1c(-c2ccccc2)nc(-c2ccccc2)cn1O`, the signal change vs control minus 3*SD hit threshold (margin above threshold, higher = more increase) is reported as 27.1% (active).
